ClpP mod – qHTS Assay for Activators of ClpP | ATP-dependent Clp protease proteolytic subunit (Bacillus subtilis (strain 168)), P80244 | purified B. subtilis ClpP, FRET peptide cleavage, 20 min | Potency, µM (doses to about 57.5 µM), for the others: at the highest dose activity change, negative = active | hit rate 1.9% among 340,000 | AID 651965, 2013; active = well fitted falling curve with a large enough effect; inconclusive = small, poorly fitted or top-dose-only effect; inactive = no such curve, though single readings can be large or run the other way; note: the source files actives as falling curves though it sought activators and does not explain the sign; nearly all actives have a fitted effect of over 65% in size
Target sequence (P80244 whole entry, looked up): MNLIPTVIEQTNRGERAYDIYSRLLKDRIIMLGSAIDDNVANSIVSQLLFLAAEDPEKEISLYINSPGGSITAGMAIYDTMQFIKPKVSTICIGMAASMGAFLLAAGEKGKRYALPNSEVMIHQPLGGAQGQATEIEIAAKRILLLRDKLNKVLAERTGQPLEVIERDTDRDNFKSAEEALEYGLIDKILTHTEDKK
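Purified B. subtilis ClpP, 10 microg/mL final in Tris/HCl pH8 with KCl, BSA, glycerol and Tween-20, cleaved an Abz/nitrotyrosine-quenched decapeptide. Fluorescence (ex 320, em 430) was read at 0 and 20 min at room temperature. Delta was normalized to 5.8 microM ADEP and DMSO/no-enzyme controls.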
aSyn rescue – inhibitors of alpha-synuclein toxicity in yeast; Yeast expressing alpha-synuclein, growth rescue, BacTiter-Glo, 24 h; Potency, µM (top dose mostly 46.1 µM), without a hit: at the highest dose growth rescue (activation), actives largely listed as activators; hit rate 0.14% among 370,000; note: % of control where 0% means no effect; nearly all actives have a fitted effect of over 65% in size
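Rescue of yeast growth: cells expressing toxic alpha-synuclein, induced in galactose at OD600 0.02, incubated with compound 24 h at 30 C. ATP luminescence quantified growth; inhibitors of toxicity appear as activators.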
FUS yeast rescue – suppressors of FUS proteinopathy in yeast; S. cerevisiae FUS-expressing, growth rescue, OD600, 24 h; Potency, µM (top dose mostly 76.6 µM), hits mostly activators; hit rate 0.24% among 390,000;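 note: plate controls were DMSO vehicle for no effect and reference control for full effect; nearly all actives have a fitted effect of over 55% in size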
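Compound concentration series was pinned onto galactose-induced FUS-expressing yeast seeded at OD 0.005. Plates sat 24hr at 30C; absorbance at 600 nm gave growth. DMSO served as background control.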
Abeta yeast res – compounds reversing amyloid beta toxicity in yeast; yeast expressing A-beta42, growth rescue, OD600, 48 h; response scale: 0% DMSO, 100% iron-clioquinol control; Potency, µM (titrated, usually from 46.1 µM), actives largely listed as activators; hit rate 0.063% among 410,000; note: nearly all actives have a fitted effect of over 55% in size
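Yeast growth medium received pinned compounds, then yeast cells expressing toxic A-beta were added; plates incubated at 30 C for 48 hr. Growth read as absorbance at 600 nm, normalized to DMSO and equimolar FeCl3 plus clioquinol controls.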
MmCpn inh – inhibitors of Methanococcus maripaludis chaperonin TRiC (MmCpn); purified Mm-Cpn ATPase, ADP Transcreener TR-FRET; Potency, µM (top dose mostly 76.9 µM), for inactives: top-dose activity, negative = inhibition, hits mostly inhibitors; hit rate 0.031% among 330,000; AID 504842; note: % is set by controls: 0 for no effect and ±100 for the full control effect; nearly all actives have a fitted effect of over 80% in size
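ATPase read-out: TR-FRET ADP immunoassay (anti-ADP Eu cryptate vs ADP-d2), ex 320 nm, em 590/665 nm; signal drops as ADP forms. Enzyme 25 nM, ATP 10 uM, 30 min at 37°C after 10 min compound preincubation.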
TDP43 rescue – TDP-43 toxicity inhibition in yeast; AID 652104; hit rate 1.8% among 410,000; Potency, µM (highest dose often 46.1 µM), for the others: top-dose growth rescue (activation), actives largely listed as activators; TDP-43 expressing yeast growth rescue, BacTiter-Glo, 24 h; note: % of control where 0% means no effect; nearly all actives have a fitted effect of over 50% in size
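Yeast expressing TDP-43 (pregrown in raffinose, seeded at OD600=0.02 in galactose medium) exposed to compounds 24 hr at 30 deg C. Growth read by BacTiter-Glo luminescence; rescue of toxicity appears as increased signal.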
* marks the source's active call; other numbers are inactive results; i = inactive; ? = inconclusive; nt = no result shown; [ ] = another dose, or the depositor's remark. This is a sample that favours compounds with a hit; in the whole collection about 3.6% have one here. Unless noted, calls come from the whole dose curve; as a rule, active = well fitted curve in the direction sought with a large enough effect; inconclusive = small, poorly fitted or top-dose-only effect, or another doubt; inactive = no such curve, though single readings can be large; an effect the other way counts as inactive or inconclusive. Potency is the fitted concentration of half-maximal effect.

SMILES	ClpP mod	aSyn rescue	FUS yeast rescue	Abeta yeast res	MmCpn inh	TDP43 rescue
COc1ccc(-c2ccccc2)cc1NCc1ccc(OC)c(OC)c1	28µM*	10%	nt	i	-3%	?
CCCC1CCC(c2ccc(C(=O)NN)cc2)CC1 (stereo not given)	-1%	3%	nt	i	-3%	?
CC(C)CCN(Cc1ccco1)C(=O)c1cc2c(Cl)nc3ccccc3c2s1	-14%	nt	i	i	nt	-3%
Cc1ccc(-c2nc3ccccn3c2NCc2ccc3c(c2)OCO3)cc1	32µM*	-6%	i	i	-8%	13%
COC(=O)CC1Oc2ccc(Cl)cc2-n2cc(-c3ccc(F)cc3)nc21 (stereo not given)	-3%	nt	i	i	nt	-3%
CCc1[nH]c(=O)c(C#N)c2c1COC(C)(C)C2	25µM*	0%	i	i	-1%	-19%
Cc1ccc(C)c(S(=O)(=O)N(C(=O)c2ccncc2)c2ccc(OC(=O)c3ccncc3)cc2)c1	0%	?	i	i	3%	3%
Cc1ccc(S(=O)(=O)c2cn(Cc3cccc(F)c3)c3cc(N4CCCC4)c(F)cc3c2=O)cc1	3.5µM*	nt	i	i	nt	7%
CCOC(=O)c1ccccc1NC(=O)Cn1ccn2nc(-c3ccc(OCC)cc3)cc2c1=O	-3%	nt	i	i	nt	14%
CC(C)[C@@H]1CC[C@@H](C)C[C@@H]1P(=O)(c1ccccc1)c1ccccc1	nt	2%	nt	nt	nt	nt
CN(Cc1ccccc1)C(=O)COC(=O)c1cc(-c2ccc(Cl)s2)nc2ccccc12	11µM*	0%	i	i	-19%	?
COc1cc(C=CC(=O)OCC=Cc2ccc3c(c2)OCO3)cc(OC)c1OC	28µM*	2%	nt	i	nt	-9%
C/C(CC(=O)Nc1ccc(N(C)C)cc1)=N\NC(=O)c1ccc([N+](=O)[O-])cc1Cl	25µM*	8%	i	i	-11%	14%
CC(C)c1ccc(NC(=O)CSC2=Nc3ccccc3C3=NC(CC(=O)NCCc4ccccc4)C(=O)N23)cc1 (stereo not given)	-13%	nt	?	i	nt	?
Cc1ccc(CN2CCCCC(NC(=O)c3ccccc3)C2=O)cc1 (stereo not given)	nt	nt	i	nt	nt	nt
O=C(O)CCc1ccc2ccccc2c1	-5%	-15%	nt	nt	nt	nt
CSC(=NNC(=O)c1ccc(O)cc1)SC	28µM*	-4%	i	i	1%	-7%
O=[N+]([O-])CC(c1ccc(F)cc1)c1c[nH]c2ccccc12 (stereo not given)	0%	?	i	?	1%	18µM*
CNC(=S)N1N=C(c2cccs2)CC1c1ccc(F)cc1 (stereo not given)	-10%	10%	i	i	-3%	10µM*
Cc1nnc(SCc2ccc(Cl)cc2)c2cc3occc3n12	-9%	nt	?	i	nt	22%[9.22 µM]
CN(C)S(=O)(=O)Oc1ccc(Cl)cc1C(=O)Nc1cccc(C(F)(F)F)c1	0%	0%	i	i	1%	15%
CCOC(=O)c1ccc(N2CCN(c3ccc(F)cc3)CC2)c(NC(=O)Nc2cccc(OC)c2)c1	28µM*	-5%	i	i	1%	0%
COc1cc2c(cc1NC(=S)Nc1cccc3ccccc13)oc1ccccc12	10µM*	5%	i	i	-24%	6%
Cc1nn(CCc2nn[nH]n2)c2nc(-c3ccccc3)cc(C(F)(F)F)c12	3%	-1%	i	i	0%	9%
COc1ccccc1CNC(=O)c1cc(-c2cc(F)ccc2OC(C)C)n[nH]1	-15%	15%	i	i	nt	25µM*
SMILES	ClpP mod	aSyn rescue	FUS yeast rescue	Abeta yeast res	MmCpn inh	TDP43 rescue
O=C(CSc1nnnn1-c1cccc2c1CCCC2)N1CCCC1	0%	3%	i	i	0%	20µM*
CC(C)Sc1n[nH]c2nc3c(c(=O)n12)C1(CCCC1)Cc1ccccc1-3	nt	nt	nt	nt	1%	nt
CC1CCCN(CCCNC(=O)c2cc(Sc3ccc(F)cc3)nc3ccccc23)C1 (stereo not given)	-8%	nt	i	i	nt	13%
CCn1c(=O)n(-c2ccc3c(c2)OCO3)c2nc(-c3ccc(C(C)C)cc3)nc(C(N)=O)c21	-28%	nt	i	i	nt	-18%
COc1ccc(NC(=O)CSC2=C(C#N)C(c3ccco3)C(C(=O)Nc3nc4ccccc4s3)=C(C)N2)cc1 (stereo not given)	22µM*	-4%	i	i	nt	-10%
Cc1ccc(CN2CCC(CNc3ncnc4onc(-c5ccc(Cl)cc5)c34)CC2)cc1	1%	0%	i	i	nt	18%
CCOC(=O)c1cnc2c(Cl)c(Cl)ccc2c1Nc1ccc(N(C)C)cc1	1%	-2%	i	i	nt	-14%
CCC(=O)Nc1sc2c(c1C#N)CC(C)(CC)OC2 (stereo not given)	-5%	nt	i	i	-1%	11µM*
O=C1CN(c2nc(-c3cccs3)nc3sc4c(c23)CCCC4)CCN1	nt	20%	35µM*	i	-16%	20%
COc1cccc(NC(=O)c2cc(-c3ccco3)nc3ccccc23)c1	nt	-8%	i	i	nt	-14%
COCc1ccc(-c2c(-c3cccc(OC)c3)sc3ccc(OC)cc23)cc1	-30%	6%	i	i	-27%	20%
Nc1nc(Cl)nc2c1ncn2[C@@H]1O[C@H](COP(=O)(O)OP(=O)(O)OP(=O)(O)O)[C@@H](O)[C@H]1O	nt	21µM*	nt	nt	nt	nt
CN(c1ccc(C(=O)NCCc2ccccc2)cc1)S(C)(=O)=O	0%	2%	i	i	-1%	-21%
CC1(C(=O)NS(=O)(=O)c2ccccc2)CCN1C(=O)Cc1ccccc1 (stereo not given)	-1%	2%	i	i	nt	0%
Cc1cc(=O)[nH]c(SCC(=O)Nc2cccc(C)c2C)n1	nt	nt	i	nt	nt	nt
O=C(COc1ccccc1)Nc1ccc(-c2nnc(-c3ccco3)o2)cc1	20µM*	4%	i	i	1%	0%
Cn1c(=O)c2c(nc(Cl)n2CC(=O)NC2(C#N)CCCCC2)n(C)c1=O	28µM*	-1%	i	i	0%	-12%
Cc1ccc(NS(=O)(=O)c2cccc(C(=O)N3CCCCCC3)c2)cc1	0%	1%	i	i	-2%	0%
Cc1cc(C)nc(NS(=O)(=O)c2ccc(NC(=O)COc3ccc(C(C)(C)C)cc3)cc2)n1	-4%	nt	28µM*	i	nt	0%
COc1ccc(CSCC(=O)Nc2ccc(S(=O)(=O)N3CCCCCC3)cc2)cc1	3%	4%	nt	i	-1%	18µM*
Cc1ccc(Nc2c(-c3ccco3)nc3ccc(C)cn23)cc1	6.3µM*	nt	i	i	nt	14%
